Only some compounds are listed: those with a hit (about 1.5% of all), similar ones and a draw of the others.
EphB4 ephrin blk: blocks human EphB4 binding to ephrin-B2 | P54760 | EphB4 LBD / TNYL-RAW-Alexa532 peptide, fluorescence polarization | inhibition, % at 7 µM | 97,000 tested, 0.15% active;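 active = inhibition above the screen-wide mean inhibition plus 3 SD, cut at about 15% in these data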;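 also: 0% = DMSO wells and 100% = excess unlabeled TNYL-RAW peptide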
Smad3 inh: blocks human Smad3 binding to FoxH1 peptide; inhibition, % at 25 µM; TR-FRET Smad3/Dy647-FoxH1 peptide binding, europium anti-His; AID 630; P84022; 88,000 tested, 0.29% active;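 active = compounds that reduce the energy-transfer binding signal between the protein and its labelled peptide by more than half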;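 also: 0% = Smad3 plus labelled peptide maximal FRET and 100% = peptide-only background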
FAK blocker: inhibitors of human focal adhesion kinase; Q05397; biochemical FAK kinase activity assay; inhibition, %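 (tested at 7 µM)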; 97,000 tested, 0.84% active; AID 727; in the data active = inhibition above about 19%;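 also: 0% = DMSO and 100% = reference compound high control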
PLK1 kinase inh: blocks human PLK1 kinase activity | P53350 | recombinant PLK1 kinase, TR-FRET peptide phosphorylation | inhibition, % at 10 µM | 97,000 tested, 0.53% active;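 active = inhibition of 50% or more in the single-concentration screen; inactive = inhibition below 50%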;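 also: 0% = DMSO max control and 100% = H-89 dihydrochloride min control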
PLK1 PBD inh: blocks phosphopeptide binding to human Plk1 polo box domain; P53350; Plk1 PBD phosphopeptide binding, fluorescence polarization; AID 693; 97,000 tested, 0.13% active; inhibition, %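 (tested at about 20 µM)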; in the data active = inhibition above about 34%, passing the limit was not always enough
* hit, by the source's call; x = not tested or not shown; [ ] = another dose, or the depositor's remark.

SMILES	EphB4 ephrin blk	Smad3 inh	FAK blocker	PLK1 kinase inh	PLK1 PBD inh
Cc1cc(Nc2nnnn2-c2ccccc2)n(-c2ccc(Cl)cc2)n1	0.3	9.1	-2.5	-2.8	-5.0
Cc1sc2ccccc2[n+]1CCC(=O)O	x	72.5*	x	x	x
CCSc1nnc2c(n1)OC(c1ccc(C(=O)O)cc1)N(C(C)=O)c1ccccc1-2 (centres undefined)	-0.5	7.2	0.6	64.9*	29.0
CC(C)(C)C(=O)[C@@H]1[C@@H]2C(=O)N(Cc3ccccc3)C(=O)[C@@H]2[C@H]2c3ccccc3C=CN12	6.1	14.5	4.3	-4.3	18.2
Cc1ccc(C(O)CN2C3=NCCN3c3ccccc32)cc1 (centres undefined)	3.2	2.2	-4.7	-4.1	11.5
COc1cc2cc(CN(Cc3nnnn3Cc3ccco3)C3CCCCC3)c(=O)[nH]c2cc1OC	3.0	8.6	9.6	0.3	-6.2
CCCCNC(=O)c1ccc(NC(=O)C2CCCO2)cc1 (centres undefined)	x	7.6	x	x	x
c1nc(NCCN2CCOCC2)c2c3c(sc2n1)CCCCC3	2.0	12.0	6.7	-2.0	7.9
O=c1[nH]c2[nH]c(=S)[nH]c(=S)c2[nH]1	x	67.7*	x	x	x
COc1cccc2cc(-c3cn4ccc(C)cc4n3)c(=O)oc12	-5.2	39.4	18.9*	-9.0	-15.4
OC(CN1C2=NCCN2c2ccccc21)c1ccccc1 (centres undefined)	3.2	6.4	-1.4	-0.5	-18.6
O=C(O)c1ccc2c(c1C(=O)O)C(=O)OC2(c1ccc(O)cc1)c1ccc(O)cc1	x	77.9*	x	x	x
CCOC(=O)Cc1c(C)[nH]c(=S)[nH]c1=O	-2.7	-0.6	-7.7	1.7	-16.9
CCCC(=O)Nc1nnc(-c2ccc(Cl)s2)o1	2.3	-1.4	-1.1	63.8*	7.2
Cc1cc(=O)oc(C)c1C(=O)OCC(=O)c1ccc(Cl)cc1	15.7*	-19.9	2.4	-6.8	6.9
O=C(c1ccc(CS(=O)(=O)c2ccc(Br)cc2)o1)N1CCCC1	2.8	1.3	7.2	69.2*	-2.3
CCCCc1nc2n[nH]c(N)c2c2c1CCCC2	-4.4	-1.8	6.4	57.5*	-25.1
COc1cccc(NC2c3ccccc3C(=O)N2Cc2ccco2)c1 (centres undefined)	3.9	15.3	5.8	0.8	-10.0
COc1ccc(OC)c(NS(=O)(=O)c2ccc(N3CCCC3=O)cc2)c1	-3.6	x	-0.4	-6.9	-2.0
O=S(=O)(O)c1ccc(-c2nnc(-c3ccccn3)nc2-c2ccc(S(=O)(=O)O)o2)o1	x	1.4	x	x	x
O=C(c1cc2ccccc2cc1OCC(O)CN1CCCCC1)N1CCCCC1 (centres undefined)	2.5	0.7	-1.2	66.0*	7.7
COc1ccc(NC2CC(=O)N(C(C)C)C2=O)cc1 (centres undefined)	0.1	1.5	-2.3	53.5*	10.5
CCN1CCN(CCNC(=O)CS(=O)(=O)Cc2nc(-c3ccc(C)cc3)oc2C)CC1	1.3	7.3	-2.8	64.6*	-9.1
CCOCCCn1c(=N)c(C(=O)NCc2ccc3c(c2)OCO3)cc2c(=O)n3ccccc3nc21	-5.8	10.1	4.4	1.3	16.6
NCOC(=O)Cc1ccc(Br)cc1	x	73.4*	x	x	x
SMILES	EphB4 ephrin blk	Smad3 inh	FAK blocker	PLK1 kinase inh	PLK1 PBD inh
CN=C1S/C(=C\c2cn(C(C)=O)nc2-c2ccccc2)C(=O)N1C	-8.4	x	7.6	1.5	-12.6
O=C(Nc1c(C(=O)O)oc2ccc(Br)cc12)c1ccccc1	4.0	11.5	-12.4	50.6*	0.7
Cc1cc(NC(=O)C2CCCN(S(=O)(=O)c3c(C)noc3C)C2)n[nH]1 (centres undefined)	1.8	6.1	2.3	-2.6	-15.2
CC(C)(C)OC(=O)NCCc1nnc(SCc2ccc(Cl)cc2)o1	1.4	-5.9	-2.2	-2.3	-7.8
c1ccc2c[n+](CCCC[n+]3ccc4ccccc4c3)ccc2c1	x	50.6*	x	x	x
NS(=O)(=O)c1cc(Br)c(N=Nc2ccc(O)c3ncccc23)c(Br)c1	x	76.9*	x	x	x
CSc1nc2c(cnn2-c2ccc(C)c(C)c2)c(=O)[nH]1	-6.0	10.5	-1.2	-7.2	-13.7
O=C(Cn1c(=O)sc2ccccc21)NCCOc1ccccc1F	-5.8	x	10.1	-9.0	16.2
Nc1nc2n(c1C(=O)c1ccccc1)CCC2	-4.0	0.0	0.4	-7.4	5.8
O=C(CSc1nnc(CNc2ccc(Cl)cc2)o1)Nc1nc2ccccc2s1	8.1	-2.4	-1.1	55.8*	-8.2
O=C1CCCC2=C1C(c1c(Cl)nc3sccn13)C1=C(CCCC1=O)N2	x	16.9	x	x	x
Clc1cccc(/C=N/Nc2ncnc3ccccc23)c1	84.6*[fluorescence artefact?]	x	3.7	-13.2	-13.4
Cc1cccn2c(=O)c3cc(C(=O)Nc4ccc(N(C)C)cc4)n(C)c3nc12	x	62.5*[fluorescence artefact?]	x	x	x

Source: PubChem BioAssay
